Assay results: PubChem BioAssay AID598 (SRMLSC, 2007)
Screen size: about 85,000 compounds; about 5,100 (6%) were called active. The list comes from a sample in which actives are over-represented; it also holds similar structures and randomly drawn compounds. Values without a mark were called inactive.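 How the source made its calls: active means viability at or below 40%; inactive means viability above 40%.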

Experiment: H69AR cell viability reduction – human, 86K library, primary screen (AID 598);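 further: multidrug resistant small cell line overexpressing MRP-1 efflux transporter; 100% = mean luminescence of untreated control wells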
Conditions: H69AR lung tumor viability, ATP luminescence, 72 h; at 10 µM; active compounds read low

SMILES | viability
CCCCCCSc1nsc(N)n1 | 82.7%
O=C(CCn1c(SCC(=O)c2ccccc2)nc2ccccc2c1=O)NCc1ccc(F)cc1 | 97.6%
COC(=O)C1=C(Nc2ccc(C)cc2)C=C(C)C(C(=O)OC)C1c1ccc(F)cc1 (stereo not drawn) | 12.1% (active)
CC(C)c1cc(C(=O)O)n[nH]1 | 102%
N=c1c2c3c(sc2ncn1CCCN1CCOCC1)CCCCC3 | 71%
CCOC(=O)CSC1=C(C#N)C(c2ccco2)C(C(=O)OCc2ccccc2)=C(C)N1 (stereo not drawn) | 22.2% (active)
CC(c1ccco1)N(C(=O)Nc1ccccc1)C1CCCCC1 (stereo not drawn) | 77.7%
CCCn1nnc(NC(=O)COc2ccc(CC)cc2)n1 | 95.5%
COc1cccc(N=c2oc3c(C)ncc(CO)c3cc2C(N)=O)c1 | 68%
COC(=O)CSC1=C(C#N)C(c2ccccc2OC)C(C(=O)OC)C(=O)N1 (stereo not drawn) | 94.8%
CCOc1ccccc1C(=O)NCc1ccco1 | 74.1%
CCC(C)NC(=O)CCCc1ccccc1 (stereo not drawn) | 86.3%
CCOc1ccc(-n2c(N)c(C(=O)NCC3CCCO3)sc2=S)cc1 (stereo not drawn) | 94.8%
CC(C)=C1SC(N2CCN(c3cccc(C)c3)CC2)=NC1=O | 96.9%
O=C(CO/N=C/c1ccccc1O)NNC(=O)c1ccccc1Cl | 102%
CC1CCN(C(=O)CN(c2ccc(Oc3ccccc3)cc2)S(C)(=O)=O)CC1 | 85%
COC(=O)C(NC(C)=O)(Nc1nc2c(s1)CCCC2)C(F)(F)F (stereo not drawn) | 91.5%
CCOC(=O)C(C)Sc1nc2ccccc2c(=O)n1CC1CCCCC1 (stereo not drawn) | 82.4%
CC1(C)OC(=O)N2CCc3ccccc3C21C (stereo not drawn) | 91.6%
Cc1ccc(-c2noc(CSc3nnnn3-c3ccccc3)n2)cc1 | 86.2%
Cc1ccnc(N2CCC(C(=O)NC3CCCCCC3)CC2)n1 | 77.9%
O=C(CN1CCN(S(=O)(=O)/C=C/c2ccccc2)CC1)NC(=O)NCc1ccco1 | 93.8%
Cc1ccc(CN(N=Nc2nonc2N)c2nonc2N)c(C)c1 | 79.6%
COC(=O)C1C(=O)NCC1c1ccc(C)cc1 (stereo not drawn) | 82.2%
CCc1ccc(Nc2ncc3c(n2)CC(c2ccco2)CC3=O)cc1 (stereo not drawn) | 26.3% (active)

SMILES | viability
COc1ccccc1NC(=O)CSc1nnc(C)n1CC1CCCO1 (stereo not drawn) | 113%
CCCOC(=O)c1[nH]c2c(c1C)C(=O)CC(c1cccs1)C2 (stereo not drawn) | 34.2% (active)
CCCCNC(=O)CCNC(=O)c1ccc(C(C)(C)C)cc1 | 102%
CC(C)CCNC(=O)Cn1c(=O)oc2cc(S(=O)(=O)N3CC(C)CC(C)C3)ccc21 (stereo not drawn) | 40.8%
CCOC(=O)N1CCN(C(=O)c2ccc(S(=O)(=O)c3ccc(C)cc3)c(NC(C)=O)c2)CC1 | 85.8%
O=C(Nc1ccccc1C(=O)NCCCn1ccnc1)c1ccc(Cl)cc1Cl | 75.6%
COc1cccc(OCC(O)CN2CCN(CCO)CC2)c1 (stereo not drawn) | 96.9%
C/C(=N\NS(=O)(=O)c1ccc(Br)cc1)c1cccs1 | 110%
COc1ccc(CSc2nc(N3CCOCC3)c3c(c2C#N)CC(C)(C)OC3)cc1 | 92.7%
CCn1cc(C(=O)NCC2CCCO2)c(=O)c2cc(S(=O)(=O)N3CCCCC3)ccc21 (stereo not drawn) | 87.7%
O=C(CSc1c2c(nc3ccc(Cl)cc13)CCCC2)NCc1ccco1 | 7.34% (active)
CCc1c(C)nc2cc(-c3cccs3)[nH]n2c1=O | 91.8%
Cc1cccc(NC(=O)/C(=C\c2ccco2)NC(=O)c2ccccc2)c1 | 85.2%
CCn1c(SCC(=O)Nc2cccc(F)c2)nnc1-c1cc2cc(Br)ccc2o1 | 34.7% (active)
CC(C)(C)NC(=O)Cn1c(SCC(=O)Nc2nccs2)nc2ccccc21 | 92.5%
c1ccc2c(-c3nn4nnnc4c4ccccc34)cccc2c1 | 64.8%
CCCOC(=O)c1[nH]c2c(c1C)C(=O)CC(c1cc(OC)c(OC)c(OC)c1)C2 (stereo not drawn) | 80.3%
Cc1cccc(N(C(=O)c2ccc(CN3CCOCC3)o2)C(C(=O)NC2CCCCC2)c2ccc(F)cc2)c1 (stereo not drawn) | 103%
Cc1ccc(Cn2ccc(NC(=O)c3cc(C(C)C)on3)n2)cc1 | 95%
Cc1csc(NC(=O)NC2(C(F)(F)F)Oc3ccccc3O2)n1 | 22.9% (active)
CCCSc1nc2c(c(=O)[nH]c(=O)n2C)n1CCc1ccccc1 | 74%
CCOC(=O)c1c(C)[nH]c(C(=O)COc2ccc3c(c2)OCO3)c1C | 81.1%
Cc1ccc(-c2cc(C(=O)NCC3CCCO3)c3ccccc3n2)o1 (stereo not drawn) | 87.9%
COc1ccc(N(CC(=O)NC2CCCCC2)C(=O)CNC(=O)c2ccco2)c(OC)c1 | 97.8%
CCn1nccc1C(=O)Nc1ccc(Cl)c(Cl)c1 | 77%

SMILES | viability
CNC(=O)CSc1nnc(CCc2ccccc2)n1-c1ccccc1 | 83.2%
COc1ccccc1N1CCN(Cc2nnnn2CCc2ccccc2)CC1 | 102%
C=CCn1c(N)c(C(=O)OCC(C)C)c2nc3ccccc3nc21 | 93.2%
CCOc1cc(N2CCOCC2)c(OCC)cc1NC(=O)COc1cccc2cccnc12 | 21.9% (active)
CCOC(=O)C1=C(C)NC(SC)=NC1c1ccccc1 (stereo not drawn) | 83.7%
O=C(Nn1cc(C(=O)N2CCN(c3ccccc3F)CC2)c2ccccc2c1=O)c1cnccn1 | 34.7% (active)
CCOC(=O)C1CCCN(C(=O)CN(c2ccc(OC)cc2)S(=O)(=O)c2c(C)noc2C)C1 (stereo not drawn) | 78.5%
CCOc1ccccc1NC(=O)C1CCCN(C(=O)Nc2ccccc2)C1 (stereo not drawn) | 61.5%
Cc1nc(SCC(=O)Nc2cc(C)on2)c2c3c(sc2n1)CCCC3 | 94%
CCOC(=O)Cc1csc(NC(=O)Nc2ccccc2)n1 | 96.7%
O=C1c2ccccc2C(=O)N1CCCc1nc(-c2ccccc2)no1 | 95.5%
O=c1c2ccccc2nnn1CSc1nnnn1-c1ccccc1 | 83.4%
CCOc1ccc(C2C(C(=O)O)c3ccccc3C(=O)N2CCN2CCOCC2)cc1 (stereo not drawn) | 85.1%
O=C(CCN1CCc2ccccc2C(O)(c2ccccc2)C1)c1ccc2c(c1)OCCO2 (stereo not drawn) | -0.08% (active)
N=c1c2c3c(sc2nc2n1CCCCC2)CCCC3 | 84%
CCCc1nc2ccccc2c(=O)n1/N=C/c1ccc(O)c(O)c1 | 15.8% (active)
COc1ccc(NC(=O)/C(Cl)=C(/Cl)S(=O)Cc2ccc(C)cc2)cn1 (stereo not drawn) | 0.7% (active)
C=CCn1c(SCC(=O)NCc2ccccc2)nnc1-c1cc(Br)ccc1O | 87.8%
CNc1nc(SC)nc(N(C#N)CC(=O)OC)n1 | 92.4%
O=C(COC(=O)c1n[nH]c2ccccc12)NCc1ccccc1 | 96.7%
CCCNC(=O)CN(Cc1ccccc1F)S(=O)(=O)c1ccc(C)cc1 | 98.5%
CCCc1nc2ccccc2c(C(=O)OCC(=O)c2ccc3c(c2)NC(=O)CO3)c1CC | 43.2%
CCOc1ccccc1C(=O)NCCCn1ccnc1 | 98.9%
CCCCC(C(=O)OCC(=O)c1ccc(OC)cc1)N1C(=O)c2ccccc2C1=O (stereo not drawn) | 95%
COC(=O)C1=C(C(=O)OC)C2(OC1c1ccc(Br)cc1)C(=O)c1ccccc1C2=O (stereo not drawn) | 106%

SMILES | viability
CC1(C)CCCC2=C1CC1C(=O)N(c3ccccc3)C(=O)C1C2 (stereo not drawn) | 84%
CCCc1nc2ccccc2c(=O)n1NC(=O)c1c(O)c2ccccc2[nH]c1=O | 86.6%
C#CCN(N(C)c1ncc(C(F)(F)F)cc1Cl)S(=O)(=O)c1ccc2ccccc2c1 | 84%
Cc1ccc(OCC(=O)N2CCN(C(=O)c3cccnc3)CC2)cc1 | 86.2%
CC(C)(C)c1ccc(NC(=O)NCc2ccco2)cc1 | 39.5% (active)
CCn1c(Cc2cccs2)nnc1SCC(=O)c1ccc(C)cc1 | 84.1%
Cc1ccc(-n2ncc3c2ncn2nc(-c4ccco4)nc32)c(C)c1 | 78.6%
Cc1cc(=O)oc2cc(NC(=O)C3CC(=O)N(Cc4ccccc4)C3)ccc12 (stereo not drawn) | 96.1%
Cc1c(CCO)c(=O)n(-c2ccccc2)n1S(=O)(=O)c1ccc(F)cc1 | 75.6%
COc1ccccc1-n1c(CNC(=O)c2ccccc2)nnc1SCC(=O)Nc1nnc(C)s1 | 108%
CC(=O)c1ccc(S(=O)(=O)N2CCN(c3nc4c(C)c(C)ccc4cc3C#N)CC2)cc1 | 36% (active)
O=C(COc1ccc(S(=O)(=O)NCc2ccccc2)cc1)N1CCOCC1 | 97.4%
O=C(Nc1ccccc1)c1ccc2c(c1)OCO2 | 82.3%
O=C(CSc1nnc(-c2cccnc2)n1Cc1ccco1)c1ccc(Cl)cc1 | 95.3%
Cc1[nH]n(-c2ccc(Cl)cc2)c(=O)c1/C=N/n1c(C)nc2ccccc2c1=O | 50.4%
COc1ccc(C2SCCN2S(=O)(=O)c2ccccc2)cc1OC (stereo not drawn) | 81.4%
COc1ccc(-c2cc(C(F)(F)F)nc(NCc3cccnc3)n2)cc1 | 92.9%
O=C(CC1(O)C(=O)N(CN2CCOCC2)c2ccccc21)c1ccccc1 (stereo not drawn) | 79.9%
O=C(CN(c1ccccc1)S(=O)(=O)c1ccc(Cl)cc1)Nc1ccccc1C(=O)N1CCCC1 | 84.3%
CCOc1ccc2[nH]c(=O)c(CN(Cc3nnnn3Cc3ccccc3)CC3CCCO3)cc2c1 (stereo not drawn) | 34.3% (active)
CN(C)CCNC(CC(=O)Nc1ccc(Cl)c(Cl)c1)C(=O)O (stereo not drawn) | 99.7%
Clc1cccc(-c2nc3nc4ccccc4nc3n2Cc2ccco2)c1 | 34.4% (active)
Cc1ccc(Cn2c(C)nc3c(c2=O)c2nc4ccccc4nc2n3Cc2ccco2)cc1 | 83.3%
